According to PubChem BioAssay (NCI):
This is part of a sample that, as a whole, favours compounds with a hit. Of some 83,000 tested, about 20% had one in any assay.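 Interpretation: 100, growth as untreated; towards 0, rising growth inhibition; 0, no net growth; 0 to -100, cell death. Compounds scoring below 10 were considered active.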 The source made the active and inactive calls.

These molecules were tested on MDA-MB-468 breast (assay: NCI-60 one-dose screen, 48 h (100 = growth as untreated, 0 = no growth, -100 = all killed)). Settings: 10 µM unless noted.

SMILES	growth
C=C(C)C(=O)Nc1ccc(NC(C)C)cc1	111% (inactive)
CCN(CC)CCC(C(=O)O)(c1ccccc1)c1ccccc1	120% (inactive)
CC(=O)O[C@H]1Cc2c([nH]c3ccccc23)[C@@H](c2ccc(Cl)cc2)N1C(=O)CCNC(C)(C)C	8.31% (active)
CCOC(=O)c1cc(C(=O)OCC)c(C)nc1C	109% (inactive)
Cc1cc(=O)c2cc3nc(-c4cccnc4)oc3c(Br)c2o1	96.4% (inactive)
N=C(N)c1ccc(-c2ccc(-c3ccccc3)o2)nc1	59.9% (inactive)
CC[C@@H](C[C@H](CCO)c1ccccc1)c1cc2ccccc2o1	107% (inactive)
COC(=O)c1ccc(NC(=S)N2CCc3ccc([N+](=O)[O-])cc3C2)cc1O	94.2% (inactive)
CC(C)CCSc1nc(Nc2ccccc2)c(C#N)c(-c2ccccc2)n1	43.4% (inactive)
CS(=O)(=O)Nc1ccc(-c2nn(-c3ccc(S(C)(=O)=O)cc3)cc2/C=C/C(=O)c2ccc(NC(=O)CO[N+](=O)[O-])cc2)cc1	95% (inactive)
C#Cc1cccc(Oc2ccc(NC(=O)CCl)cc2)c1	-7.9% [8.25 µM] (active)
COc1ccc(C2NC(=O)Nc3ccccc32)c(OC)c1 (stereo not given)	103% (inactive)
COc1ccc(/C=C/C(=O)/C=C(/C=C/c2ccc(OC)c(OC)c2)OB(F)F)cc1OC	45.6% (inactive)
Cc1ccc2nc(Cl)c(-c3nc4ccccc4o3)cc2c1	100% (inactive)
CC(Nc1c(C#N)cnc2ccc(-c3cncc(O)c3)cc12)c1ccccc1 (stereo not given)	-37% (active)
CCc1ccc(Nc2cc(C)c3ccc(O)cc3n2)cc1	-11.2% (active)
CCCCCCCNC(=O)CCCNc1ncnc2c1ncn2-c1cccc(C(C)O)c1 (stereo not given)	59.7% (inactive)
Cc1[nH]c(=O)[nH]c(=O)c1CCSSCCc1c(C)[nH]c(=O)[nH]c1=O	105% (inactive)
O=C(CCCCCCCCC(=O)N/N=C\c1ccccc1O)N/N=C\c1ccccc1O	-28.4% (active)
Cn1c(COC(=O)NCCn2ccnc2)nc2c(N3CCOCC3)nc(-c3ccccc3)nc21	-64.1% (active)

SMILES	growth
O=C(CSc1nccc(=O)[nH]1)Nc1ccc(-c2nc3ccccc3[nH]2)cc1	118% (inactive)
CCN(CC)CCSc1c2ccc(Cl)cc2nc2ccc(OC)cc12	-17.5% (active)
Cn1cc(-c2csc(-c3cn(CCNC(=O)OC(C)(C)C)c4ccc(F)cc34)n2)c2cccnc21	19.5% (inactive)
O=C1/C(=C/c2cccc(Br)c2)COc2ccc(O)c(O)c21	-47.5% (active)
O=C(O)c1ccc(-n2cc(CNc3ccc(Cl)cc3)c(-c3ccc(F)cc3)n2)cc1	106% (inactive)
C=C1CCC2C3(C)COC(C)(C)OC3CCC2(C)C1C/C=C1/C(=O)OCC1Oc1ccccc1OC (stereo not given)	60.6% (inactive)
O=S(=O)(NCCO)c1ccc(OCCOc2ccc(S(=O)(=O)NCCO)cc2)cc1	95.3% (inactive)
CCCCCc1ccc(S(=O)(=O)Nc2cccc(-c3csc(NC(=O)CN4CCN(C)CC4)n3)c2)cc1	89.5% (inactive)
O=C(Nc1cccc(C2=NCCN2)c1)c1ccc(-c2ccc(C(=O)Nc3cccc(C4=NCCN4)c3)cc2)cc1	62% (inactive)
CCOC(=O)c1cnn(CC(O)CC)c1NC(=O)NCc1ccccc1C(F)(F)F (stereo not given)	106% (inactive)
COc1ccc(Cn2cc(C#N)c(N)c2C(C)=O)cc1	102% (inactive)
C(=C\c1cn(-c2ccccc2)nc1-c1ccccc1)/c1nnc(-c2c[nH]c3ccccc23)o1	87.1% (inactive)
CC(=O)Nc1cccc(-n2c(=O)n(C3CC3)c(=O)c3c(Nc4ccc(I)cc4F)n(C)c(=O)c(C)c32)c1	77.2% (inactive)
Clc1ccc(CCC(Cn2ccnc2)Sc2c(Cl)cccc2Cl)cc1 (stereo not given)	36.9% (inactive)
CS(=O)(=O)c1ccc(C(=O)Nc2ccc(Cl)c(-c3ccccn3)c2)c(Cl)c1	3.59% (active)
Cc1ccc(N)cc1F	100% (inactive)
C/C(Cc1ccccc1)=N\O	106% (inactive)
CCCCCCCCCCCCCCCCCCOc1ccc(CC(=O)OCC[N+]2(C)CCCCC2)cc1	92.2% (inactive)
Cc1n(Cc2ccc3ccccc3c2)cc[n+]1Cc1ccc2ccccc2c1	-22.8% (active)
C=C1C(=O)O[C@H]2[C@H]1CC/C(C(=O)Nc1ccc(OC)c(C(N)=O)c1O)=C\CC[C@@]1(C)O[C@@H]21	20.4% (inactive)
